Screens: PubChem BioAssay, National Center for Advancing Translational Sciences (NCATS)
TSHR antag: Antagonists of the Thyroid Stimulating Hormone Receptor: HTS campaign | AID 504810, 2011 | activity change, negative = inhibition, % at 11.5 µM | 0.2% of 330,000 active | TSHR-expressing cells, TSH-stimulated cAMP HTRF, 2 h; hits give low values;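 active means activity change below a set negative limit, meaning inhibition stronger than a set level, cut at about -70% in these data; inconclusive means activity change between two set negative limits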; further: on the % scale 0 is the no-effect control and ±100 the full control effect
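TSHR-expressing cells were treated with compounds, then stimulated with TSH at EC80 (4nM final) for 2 hours at 37 deg C. Cellular cAMP was measured by HTRF competition between lysate cAMP and cAMP-d2 for a cryptate-labelled anti-cAMP antibody.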
BCR signal inh: qHTS Assay to Find Inhibitors of Chronic Active B-Cell Receptor Signaling | 0.05% of 340,000 active | ABC-DLBCL IkBa-CBG/CBR reporter, luminescence ratio, 4 h | Potency, µM (highest dose often 46.1 µM), for inactives: at the top dose activity change, negative = inhibition, actives largely listed as inhibitors; active means well fitted inhibition curve with a large enough effect in the signal ratio, with a control signal flat, not every such curve was filed as active; inconclusive means small, poorly fitted or top-dose-only effect, or effect the other way, or a change in a side signal; the % refers to the signal ratio;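 further: potency means the concentration at half of the fitted maximal effect; plate controls were basal doxycycline-induced cells for no effect and cells given 10 µM MG132 for full effect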
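TMD8 ABC-DLBCL cells carrying doxycycline-inducible green luciferase fused to IkappaBalpha plus unfused red luciferase were exposed to compounds (up to 46 uM) for 4 hrs at 37C. Activity came from the overlap-corrected green/red luminescence ratio.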
Six1-Eya2 inh: qHTS Assay for Inhibitors of the Six1/Eya2 Interaction. 0.56% of 360,000 active. activity change, % (concentration not given with the values). AID 651725, 2012. AlphaScreen GST-Six1/His-Eya2 binding, biochemical; hits give low values. Homeobox protein SIX1 (Homo sapiens) + Protein phosphatase EYA2 (Homo sapiens), …; further: on the % scale 0 is the no-effect control and ±100 the full control effect
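GST-Six1 + His-Eya2 (5X stock: 250/500 nM); Tris pH 8.0, 300 mM NaCl, 0.05% BSA, 0.02% Tween 20; GSH donor/Ni acceptor beads; 1 h 37 °C dark; AlphaScreen readout.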
CtBP-E1A blk: qHTS Assay for Inhibitors of the CtBP/E1A Interaction | CtBP / adenovirus E1A interaction (AlphaScreen) | AlphaScreen GST-E1A/His-CtBP binding, 1536-well; hits give low values | activity change, % (test concentration not listed) | 0.49% of 340,000 active; further: on the % scale 0 is the no-effect control and ±100 the full control effect
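AlphaScreen with 125 nM GST-E1A and 125 nM His-CtBP (5X stocks) in Tris pH 8.0, 300 mM NaCl, BSA, Tween 20, TCEP. Compounds preincubated 2 h at 37 deg C, then glutathione donor/nickel acceptor beads added for 1 h at 37 deg C in dark.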
S-ASM inh: Inhibitors of Secretory Acid Sphingomyelinase (S-ASM): qHTS; Potency, µM (titrated, usually from 57.5 µM), without a hit: at the top dose activity change, negative = inhibition, hits mostly inhibitors; Sphingomyelin phosphodiesterase (Homo sapiens), P17405; placental ASM, HMU-PC fluorogenic substrate, 60 min; 0.006% of 340,000 active; active means well fitted inhibition curve with a large enough effect; inconclusive means small, poorly fitted or top-dose-only effect; inactive means no such curve, though single readings can be large or run the other way; further: potency means the concentration at half of the fitted maximal effect
Target sequence (P17405 47-631 limits assumed): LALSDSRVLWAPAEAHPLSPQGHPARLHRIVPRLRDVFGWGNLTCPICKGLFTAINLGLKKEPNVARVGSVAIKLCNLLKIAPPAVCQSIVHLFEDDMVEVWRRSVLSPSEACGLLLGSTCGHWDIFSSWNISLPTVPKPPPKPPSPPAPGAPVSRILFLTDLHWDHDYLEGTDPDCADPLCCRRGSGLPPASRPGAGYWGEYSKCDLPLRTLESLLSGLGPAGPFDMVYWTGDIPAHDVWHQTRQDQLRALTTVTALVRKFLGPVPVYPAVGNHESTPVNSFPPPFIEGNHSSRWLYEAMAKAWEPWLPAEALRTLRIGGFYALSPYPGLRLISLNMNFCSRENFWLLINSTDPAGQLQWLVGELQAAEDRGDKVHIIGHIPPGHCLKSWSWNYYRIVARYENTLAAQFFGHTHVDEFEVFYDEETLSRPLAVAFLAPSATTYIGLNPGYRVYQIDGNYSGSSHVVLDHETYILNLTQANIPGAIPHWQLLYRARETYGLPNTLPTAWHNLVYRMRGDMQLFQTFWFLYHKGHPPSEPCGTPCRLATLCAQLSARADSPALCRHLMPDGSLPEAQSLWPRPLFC
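Steps: dispense placental human ASM, pin compound, wait 10 min at room temperature, add HMU-PC0 substrate at 9 uM final, incubate 60 min at 37 °C, add stop solution raising pH to 10, read fluorescence.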
Starred values were filed as active, the others as inactive; i = inactive; ? = inconclusive; . = no result shown. This is a sample that favours compounds with a hit; in the whole collection about 0.85% have one here. Unless noted, no stated cut-off is given here; in the data, active means activity change below about -65%; inconclusive means mostly about -30% to -63%; inactive means weaker than that.

SMILES	TSHR antag	BCR signal inh	Six1-Eya2 inh	CtBP-E1A blk	S-ASM inh
COc1cc2[nH]c(=S)nc(Nc3ccc(NC(C)=O)cc3)c2cc1OC	3	-7%	-88*	-90*	-8%
O=C(O)Cc1cccc(=O)c(O)c1C(=O)O	.	.	-73*	?	-6%
Cc1cc(SCc2ccc([N+](=O)[O-])cc2)nc(=O)[nH]1	-138*	?	-16	.	-2%
COC(=O)c1ccc(NC(=O)CCn2cnnn2)cc1	.	3%	.	.	.
CC1CCN(Cc2c(C(=O)N/N=C/c3cc(Br)ccc3O)nnn2-c2nonc2N)CC1	-4	-1%	-7	-6	-3%
COc1ccc(Cc2nnc(N/N=C/c3ccc(O)cc3)[nH]c2=O)cc1OC	-8	?	-82*	-91*	-6%
NCC(O)C1CCCCCCC1 (stereo not drawn)	9	.	.	.	.
CCOc1cc2[nH]c(=O)n(CCC(=O)N3CCN(c4cccc(Cl)c4)CC3)c(=O)c2cc1OCC	.	-19%	.	.	.
COc1ccc(S(=O)(=O)NCCc2csc3nc(-c4ccc(Cl)cc4)nn23)cc1C	.	-4%	.	.	.
O=C(CCN1CCOCC1)N/N=C/c1cc(Br)cc(Br)c1O	0	12%	-83*	-73*	155%
NC(=S)Nc1cccc2cccnc12	-1	-3%	4	0	0%
O=S(=O)(Nc1cccc2cccnc12)c1ccccc1	2	?	-66*	-84*	-2%
Cc1ccc(C)c(NC(=O)CCc2ccc(C)o2)c1	3	-10%	3	.	7%
COc1cc2ccccc2cc1C(=O)N1CCN(c2nc3ccc(F)cc3s2)CC1	.	10%	.	.	.
Oc1ccc(COCc2ccccc2)c2cccnc12	-10	?	-90*	-98*	5%
CCn1cc(C(=O)NC(C)C23CC4CC(CC(C4)C2)C3)cn1 (stereo not drawn)	0	-4%	10	0	2%
Cc1cccc(NC(=O)c2sc3nc4n(c(=O)c3c2C)N=C(c2ccc(F)cc2)CS4)c1C	.	3%	.	.	.
COc1ccc(CC2=CC(=O)c3ccccc3C2=O)cc1	-83*	?	1	.	-14%
Nc1[nH]n(-c2ccccc2)c(=O)c1N=Nc1ccc2c(c1)OCO2	-7	?	?	-21	-12%
COc1cccc(NC(=O)CN(C)C(=O)CCC(=O)c2cc(C)sc2C)c1	1	-9%	1	-77*	2%
CCOC(=O)c1c(C)oc2c1c(C=NCc1ccccn1)c(O)c1ccccc12	19	11%	-75*	-1	-12%
Cc1nc2c(-c3ccc(Cl)cc3)c(C)[nH]n2c(=O)c1Cc1ccccc1	-8	?	-76*	-82*	4%
Cc1ccc(NC(=O)CCC(=O)N/N=C/c2ccccc2O)cc1	2	?	10	.	397%
COc1ccccc1NC(=O)CSc1nc2ccccc2c2nc(-c3ccccc3)nn12	.	-6%	.	.	.
COc1ccc(OC)c(Nc2nc(-c3sc(N)nc3C)cs2)c1	-5	-15%	?	-68*	-8%
SMILES	TSHR antag	BCR signal inh	Six1-Eya2 inh	CtBP-E1A blk	S-ASM inh
CCCC(=O)NC(c1ccc(Cl)cc1)c1ccc2cccnc2c1O (stereo not drawn)	-11	-9%	-70*	-77*	0%
CC(NC(=O)C(=O)Nc1c2c(nn1-c1ccccc1)CSC2)c1ccccc1 (stereo not drawn)	.	-5%	.	.	.
COc1cccc(C(=O)OCCN2CCOCC2)c1	-4	1%	-4	.	7%
COc1ccc(-c2cc(=O)n(-c3nc4ccccc4[nH]3)[nH]2)cc1	-3	5%	?	-65*	8%
COc1ccc(CCNc2cc(=O)[nH]c(N)n2)cc1	-3	0%	-69*	-80*	4%
COC1=C(Nc2ccc(C)cc2)C(=O)c2ccccc2C1=O	0	4%	-86*	-90*	-9%
O=C(c1ccc2c(c1)OCO2)N1CCN(S(=O)(=O)c2ccc(Cl)cc2)CC1	-96*	2%	-21	-1	-2%
